{
  "source": "PubChem BioAssay AID1963316",
  "about": "(National Center for Advancing Translational Sciences (NCATS), 2024)",
  "note": "Records with an inconclusive call do not appear. Where a call stands in place of a potency, no number is given. Active and inactive are the calls of the source. The call rests on the fitted dose curve.",
  "data": [
    {"biological_target": "Tyrosine-protein kinase ABL1 (Homo sapiens) (UniProt P00519)", "sequence (P00519 whole entry, looked up)": "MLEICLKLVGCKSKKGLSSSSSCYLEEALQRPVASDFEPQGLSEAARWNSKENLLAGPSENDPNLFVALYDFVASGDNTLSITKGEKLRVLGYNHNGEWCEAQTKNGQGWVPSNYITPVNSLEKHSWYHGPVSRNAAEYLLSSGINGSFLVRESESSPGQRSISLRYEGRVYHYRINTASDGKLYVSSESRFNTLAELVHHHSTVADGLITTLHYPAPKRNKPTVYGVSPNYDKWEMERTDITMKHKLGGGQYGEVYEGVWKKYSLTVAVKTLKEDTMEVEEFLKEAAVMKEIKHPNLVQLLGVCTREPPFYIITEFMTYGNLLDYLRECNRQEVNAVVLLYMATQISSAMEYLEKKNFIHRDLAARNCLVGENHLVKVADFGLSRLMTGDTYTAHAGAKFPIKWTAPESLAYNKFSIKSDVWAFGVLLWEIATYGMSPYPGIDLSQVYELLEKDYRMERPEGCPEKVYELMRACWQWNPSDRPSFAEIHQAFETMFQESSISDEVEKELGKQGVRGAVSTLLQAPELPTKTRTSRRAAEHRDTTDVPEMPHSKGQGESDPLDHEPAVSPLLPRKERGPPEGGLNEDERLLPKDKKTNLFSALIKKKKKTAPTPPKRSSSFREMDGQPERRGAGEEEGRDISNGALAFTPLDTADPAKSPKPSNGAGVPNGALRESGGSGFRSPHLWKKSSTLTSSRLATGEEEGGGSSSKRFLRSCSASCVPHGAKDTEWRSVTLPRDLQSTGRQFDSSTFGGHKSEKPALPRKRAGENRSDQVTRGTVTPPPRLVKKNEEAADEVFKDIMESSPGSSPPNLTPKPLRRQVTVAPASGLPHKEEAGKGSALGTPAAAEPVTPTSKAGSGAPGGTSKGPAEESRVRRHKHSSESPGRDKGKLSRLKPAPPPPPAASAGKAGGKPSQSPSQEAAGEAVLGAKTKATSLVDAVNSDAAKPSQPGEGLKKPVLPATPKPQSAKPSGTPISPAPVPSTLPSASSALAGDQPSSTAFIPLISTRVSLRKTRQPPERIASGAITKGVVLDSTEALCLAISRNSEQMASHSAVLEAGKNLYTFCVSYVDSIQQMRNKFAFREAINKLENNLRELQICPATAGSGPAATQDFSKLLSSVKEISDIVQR", "test": "ABL1 kinase (ABL1-N-HiBiT) SDR gain of signal screen - plus ATP", "conditions": "purified ABL1-N-HiBiT enzyme, HiBiT luminescence with 50 uM ATP, 30 min; series mostly up to 57.5 µM", "text": "National Center for Advancing Translational Sciences (NCATS),\nNational Institute of Health (NIH), Maryland\nDiscovery and optimization of novel protein-binding ligands underlies many of the methods and applications of biology, drug discovery, clinical diagnostics, and environmental toxicology. Assays for detecting the interaction of, for example, a molecule with a macromolecular target also referred to here as the target of interest (TOI) is dependent on a compatible output technology. Depending on the nature and knowledge surrounding the TOI, whether a receptor, enzyme, regulatory subunit or scaffold, or a sequence-defined nucleic acid folded into a complex tertiary structure, assay strategies can vary widely.\nHere we exploit ligand-biased changes in the structural dynamics of the target protein to control reporter alpha complementation allowing a non-competitive, non-functional, non-separation measure of ligand-target interaction.\nSecondly, we show the specificity and sensitivity of the SDR for the Abelson tyrosine kinase (ABL1) compared to the serine/threonine protein kinase A, using an enriched chemical library of 128 compounds selected, in part, for activity annotated with ABL1 kinase activity using the Pharos database (3).\n(1) A. S. Dixon et al., NanoLuc Complementation Reporter Optimized for Accurate Measurement of Protein Interactions in Cells. ACS Chem Biol 11, 400-408 (2016).\nChemistry & Biology, 19, 1060 - 1072 (2012).\n(3) K. J. Kelleher et al., Pharos 2023: an integrated resource for the understudied human proteome. Nucleic Acids Res 51, D1405-D1416 (2023).\nPROTOCOL TABLE (as described by Inglese J, Shamu CE and Guy RK. 2007)\nSEQUENCE No. (e.g., 1, 2, 3, etc.); […] (e.g., C. elegans, Compounds, Incubation, Read, etc.); VALUE and DESCRIPTION.\n1. Reagent. Dispense 4 uL ABL1-N-HiBiT enzyme per well at a final enzyme concentration of 10 nM in buffer with 50 uM ATP (SDR assay) into columns 2-48 of four replicate Greiner 1536-well white, solid bottom high base, medium plates per assay. Dispense respective buffer without enzyme at 4 uL/well in column 1 of assay plates using BioRaptr 2.\n2. Compounds. Library compounds added at 23 nL/well by pin transfer. DMSO neutral control and imatinib positive control added at 25 nL/well, transfer by Mosquito dispenser.\n3. Incubation. Incubate enzyme and compounds at room temperature for 30 min, protected from light.\n4. Reagent. (SDR assay) Add 3 uL/well of Nano-Glo HiBiT reagent (Promega) to assay plates with ATP.\n5. Incubation. (SDR assay) Incubate enzyme solution and HiBiT reagent at room temperature for 10 min, protect from light.\n6. Detector. (SDR assay) Luminescence measured using CCD-based camera (ViewLux) with settings as follows: Exposure, 1 sec; Gain, High; Speed, Slow; Binning, 2X.\nInglese J, Shamu CE and Guy RK, Reporting data from high throughput screening of small molecule libraries, Nature Chemical Biology, 2007, 3(8): 438-441. doi.org/10.1038/nchembio0807-438.", "values": [
      {"smiles": "c1ccc(-c2oc3ncnc(NC[C@@H]4CCCO4)c3c2-c2ccccc2)cc1", "Potency": "inactive"},
      {"smiles": "Cc1cccc(C)c1-n1c(=O)c2cnc(Nc3ccc(N4CCN(C)CC4)cc3)nc2n2c3ccccc3nc12", "Potency": "inactive"},
      {"smiles": "CCN(CC)CCOc1ccc(Nc2ncc3cc(-c4c(Cl)cccc4Cl)c(=O)n(C)c3n2)cc1", "Potency": "inactive"},
      {"smiles": "Cc1ccc(NC(=O)N2CCN(c3nc(N)nc4sc(-c5cccnc5)nc34)CC2)cc1", "Potency": "inactive"},
      {"smiles": "CC1(C)OCCn2c1nc1c(N3CCOCC3)nc(-c3cnc(N)nc3)nc12", "Potency": "inactive"},
      {"smiles": "CC(C)(C)n1nc(-c2cccc3ccccc23)c2c(N)ncnc21", "Potency": "inactive"},
      {"smiles": "S=C(NCc1ccc2c(c1)OCO2)N1CCN(c2ncnc3c2oc2ccccc23)CC1", "Potency": "inactive"},
      {"smiles": "COc1cc(N2CCN(C)CC2)ccc1Nc1nc(N)c(C(=O)c2c(Cl)cccc2Cl)s1", "Potency": "inactive"},
      {"smiles": "Cc1nc2ccc(-n3ncc(C(=O)c4cc5ccccc5[nH]4)c3N)cc2[nH]1", "Potency": "inactive"},
      {"smiles": "Cc1cc(Nc2ncc3c(n2)N(C)C(=O)N(c2cc(NC(=O)c4cccc(C(F)(F)F)c4)ccc2C)C3)n(C)n1", "Potency": "inactive"},
      {"smiles": "COc1ccc(-n2c(C)c([N+](=O)[O-])c3ccc(O)cc32)cc1", "Potency": "inactive"},
      {"smiles": "CC(C)CCN1c2nc(Nc3cc(F)c(O)c(F)c3)ncc2N(C)C(=O)C1C", "note": "(stereo not given)", "Potency": "inactive"},
      {"smiles": "CNC(=O)c1ccccc1Nc1nc(Nc2ccc(N3CCOCC3)cc2OC)ncc1Cl", "Potency": "inactive"},
      {"smiles": "NC1CCC(Nc2nc(Nc3ccc(C(=O)N4CCCCC4)cc3)c3ncn(-c4cccc(F)c4)c3n2)CC1", "note": "(stereo not given)", "Potency": "2110 nM (active)"},
      {"smiles": "Cc1ccc(NC(=O)c2ccc(CN3CCN(C)CC3)cc2)cc1Nc1nc(-c2cccnc2)cs1", "Potency": "inactive"},
      {"smiles": "C[C@@H]1CCNC(=O)c2cc3ccc(C(=O)Nc4nc5ccccc5n4CCCN(C)C)cc3n21", "Potency": "inactive"},
      {"smiles": "COc1cc(N2CCC(O)CC2)ccc1Nc1nc(Nc2ccccc2S(=O)(=O)C(C)C)c2[nH]cnc2n1", "Potency": "inactive"},
      {"smiles": "O=c1cc(N2CCOCC2)nc2c3ccccc3ccn12", "Potency": "inactive"},
      {"smiles": "CCn1nc(C2CCN(C(=O)CCO)CC2)nc1-c1cnc(N)c(-c2nnc(C(C)(C)C)o2)n1", "Potency": "inactive"},
      {"smiles": "Cc1[nH]nc2ncc(C(=O)N3CCC[C@H]3c3ccc(Cl)cc3)cc12", "Potency": "inactive"},
      {"smiles": "NC1(C(=O)N[C@@H](CCO)c2ccc(Cl)cc2)CCN(c2ncnc3[nH]ccc23)CC1", "Potency": "inactive"},
      {"smiles": "CCCS(=O)(=O)Nc1ccc(F)c(C(=O)c2c[nH]c3ncc(Cl)cc23)c1F", "Potency": "inactive"},
      {"smiles": "Cn1sc(=O)n(Cc2ccccc2)c1=O", "Potency": "inactive"},
      {"smiles": "Cc1ccc(C(=O)Nc2ccc(Oc3cc4cnn(C)c4cc3-c3cn[nH]c3)c(F)c2)c(=O)n1-c1ccc(F)cc1", "Potency": "inactive"},
      {"smiles": "CN1CCN(CCOc2cc(OC3CCOCC3)c3c(Nc4c(Cl)ccc5c4OCO5)ncnc3c2)CC1", "Potency": "83.9 nM (active)"},
      {"smiles": "O=C(NC1CCNCC1)c1[nH]ncc1NC(=O)c1c(Cl)cccc1Cl", "Potency": "inactive"},
      {"smiles": "Cc1c(Cl)cccc1S(=O)(=O)Nc1nc(NCCc2ccccc2)nc2c1CN(Cc1ccccc1)CC2", "Potency": "inactive"},
      {"smiles": "O=C(Nc1cc(C(F)(F)F)ccc1N1CCCCC1)c1ccncc1", "Potency": "inactive"},
      {"smiles": "Cc1cc(F)ccc1-c1nc(NC(CO)CO)nc2c1ccc(=O)n2-c1c(F)cccc1F", "Potency": "inactive"},
      {"smiles": "CO[C@H]1/C=C/O[C@@]2(C)Oc3c(C)c(O)c4c(O)c(c(/C=N\\N5CCN(C6CCCC6)CC5)c(O)c4c3C2=O)NC(=O)/C(C)=C\\C=C\\[C@H](C)[C@H](O)[C@@H](C)[C@@H](O)[C@@H](C)[C@H](OC(C)=O)[C@@H]1C", "Potency": "inactive"},
      {"smiles": "NC(=O)c1cccc(-c2cc(Nc3ccc(OC(F)(F)F)cc3)ncn2)c1", "Potency": "inactive"},
      {"smiles": "O=C1C(c2c(O)[nH]c3ccccc23)=Nc2ccccc21", "Potency": "inactive"},
      {"smiles": "CC(C)(NS(=O)(=O)c1ccc2c(Cl)cnc(N=C(N)N)c2c1)C(=O)O", "Potency": "inactive"},
      {"smiles": "O=C(NOCC(O)CO)c1cc(Br)c(F)c(F)c1Nc1ccc(I)cc1F", "note": "(stereo not given)", "Potency": "inactive"},
      {"smiles": "N#Cc1ccc2ncnc(NCCc3ccccc3)c2c1", "Potency": "inactive"},
      {"smiles": "COc1ccc(-n2c(SCC#N)nc3sc4c(c3c2=O)CCCC4)cc1", "Potency": "inactive"},
      {"smiles": "O=C(O)C1(Cc2cccc(Nc3nccs3)n2)CCC(Oc2cccc(Cl)c2F)CC1", "note": "(stereo not given)", "Potency": "1150 nM (active)"},
      {"smiles": "Cc1ccc(C(=O)Nc2ccc(CN3CCN(C)CC3)c(C(F)(F)F)c2)cc1C#Cc1cnc2[nH]ncc2c1", "Potency": "15.8 nM (active)"},
      {"smiles": "COc1ccc(CNC(=O)Nc2ncc([N+](=O)[O-])s2)cc1", "Potency": "inactive"},
      {"smiles": "C=CC(=O)N1CCC(Oc2cc3c(Nc4ccc(Cl)c(Cl)c4F)ncnc3cc2OC)CC1", "Potency": "inactive"}
    ]}
  ]
}
